The values below come from PubChem BioAssay AID1159580 (chemical genetic matrix, 2015).

Structures are written as SMILES. In all, about 5,500 compounds went through this assay and about 2,000 (36%) were called active. Not shown: some 18% with an inconclusive outcome. Some of the results follow. Unmarked numbers belong to inactive results. No stated cut-off is given here; in the data, active means normalized growth mostly below about 0.91 (no sharp cut-off); inconclusive means no clear call, values can overlap the other calls; inactive means mostly above about 0.92.

A short description of the test: chemical genetic growth profiling, strain panel (AID 1159580).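 Further: tested at 20 µM; growth read once vehicle control cultures reached saturation at 30 °C; 1 = growth at the plate median or of vehicle wells.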 The settings on record: S. cerevisiae deletion strains, growth OD.
The mark [1] stands for this setting: locus YHR030C, strain SLT2, stronger effect = lower value.
Setting [2] is: locus YHR079C, strain IRE1, stronger effect = lower value.
[3] abbreviates: locus YJL095W, strain BCK1, stronger effect = lower value.
[4] abbreviates: locus YJR066W, strain TOR1, stronger effect = lower value.
[5] abbreviates: locus YLR113W, strain HOG1, stronger effect = lower value.
Where [6] appears, read: locus YNL183C, strain NPR1, stronger effect = lower value.
Setting [7] is: locus YOR231W, strain MKK1, stronger effect = lower value.
[8] abbreviates: locus YPL256C, strain CLN2, stronger effect = lower value.
[9] abbreviates: locus YAL013W, strain DEP1, stronger effect = lower value.
[10] abbreviates: locus YBR229C, strain ROT2, stronger effect = lower value.
The mark [11] stands for this setting: locus YDL101C, strain DUN1, stronger effect = lower value.
Where [12] appears, read: locus YDR150W, strain NUM1, stronger effect = lower value.
[13] abbreviates: locus YEL061C, strain CIN8, stronger effect = lower value.
[14] abbreviates: locus YGR078C, strain PAC10, stronger effect = lower value.
The mark [15] stands for this setting: locus YHR087W, strain rtc3, stronger effect = lower value.
Where [16] appears, read: locus YJR043C, strain POL32, stronger effect = lower value.
[17] abbreviates: locus YJR075W, strain HOC1, stronger effect = lower value.
The mark [18] stands for this setting: locus YLR039C, strain RIC1, stronger effect = lower value.
Where [19] appears, read: locus YLR058C, strain SHM2 (second series), stronger effect = lower value.
Where [20] appears, read: locus YLR085C, strain ARP6, stronger effect = lower value.
The mark [21] stands for this setting: locus YLR262C, strain YPT6, stronger effect = lower value.
[22] abbreviates: locus YML094W, strain GIM5, stronger effect = lower value.
Setting [23] is: locus YMR219W, strain ESC1, stronger effect = lower value.
Where [24] appears, read: locus YMR263W, strain SAP30, stronger effect = lower value.
Where [25] appears, read: locus YNL153C, strain GIM3, stronger effect = lower value.
The mark [26] stands for this setting: locus YNL298W, strain CLA4 (second series), stronger effect = lower value.
[27] abbreviates: locus YNL322C, strain KRE1, stronger effect = lower value.
Setting [28] is: locus YNR030W, strain Alg12, stronger effect = lower value.
The mark [29] stands for this setting: locus YOL006C, strain TOP1, stronger effect = lower value.
[30] abbreviates: locus YPL055C, strain LGE1, stronger effect = lower value.
The mark [31] stands for this setting: locus YPL241C, strain CIN2, stronger effect = lower value.
[32] abbreviates: locus YPR135W, strain CTF4, stronger effect = lower value.

With `COc1ccc(C(C)=O)c(O)c1`, the normalized growth under setting [1] was 0.966; the normalized growth under setting [2] was 0.965; the normalized growth under setting [3] is 0.968; the normalized growth under setting [4] is 0.905; the normalized growth under setting [5] is 0.96; the normalized growth under setting [6] was 0.892. Also, the normalized growth was 0.968 under setting [7] and 0.957 under setting [8].

Consider `COC(=O)c1cc(OC)c(OC)c(OC)c1NS(=O)(=O)c1cc(OC)ccc1OC`, for which the normalized growth by setting is: under setting [9], 0.999; under setting [10], 0.999; (locus YCL061C, strain MRC1, stronger effect = lower value) 0.974; under setting [11], 0.968; (locus YDL134C, strain PPH21, stronger effect = lower value) 1.02; under setting [12], 0.984. In addition, the normalized growth is, setting by setting: under setting [13], 1.03; under setting [14], 0.983; (locus YGR229C, strain SMI1, stronger effect = lower value) 1.01; under setting [1], 0.965; under setting [15], 1.03; under setting [16], 0.987. Moreover, the normalized growth is 0.992 under setting [17]; 0.984 under setting [18]; 1.02 under setting [19]; 1.02 under setting [20]; 1.02 under setting [21]; 1.04 under setting [22]. The normalized growth is, setting by setting: under setting [23], 1; under setting [24], 1; (locus YNL128W, strain TEP1, stronger effect = lower value) 1; under setting [25], 0.992; under setting [26], 0.987; under setting [27], 0.996. Moreover, the normalized growth runs as follows: under setting [28], 1.01; under setting [29], 0.981; under setting [30], 1.03; under setting [31], 0.983; under setting [32], 0.969.

For `COc1ccc(C(C)=O)c(OC)c1`, the normalized growth is 0.954 under setting [1]; 0.952 under setting [2]; 0.965 under setting [3]; 0.953 under setting [4]; 0.948 under setting [5]; 0.895 under setting [6]. The normalized growth under setting [7] is 0.934 and the normalized growth under setting [8] is 0.909.

Regarding `COc1ccc(OC)c(C(=O)c2cc(OC)c(OC)c(OC)c2)c1`, the normalized growth under setting [9] is 0.999; the normalized growth under setting [10] was 1.02; the normalized growth under setting [11] is 1; the normalized growth under setting [12] is 1.01; the normalized growth under setting [13] was 1.05; the normalized growth under setting [14] is 1. For the same compound, the normalized growth runs as follows: under setting [1], 0.93; under setting [15], 1.06; (locus YJL187C, strain SWE1, stronger effect = lower value) 1.01; under setting [16], 1.02; under setting [17], 1.03; (locus YKL190W, strain CNB1, stronger effect = lower value) 1.03. Further, the normalized growth is 0.753 (active) under setting [18]; 1.01 under setting [19]; 0.999 under setting [20]; 0.69 (active) under setting [21]; 0.982 under setting [22]; 1.01 under setting [23]. Besides, the normalized growth runs as follows: under setting [24], 1.01; under setting [25], 1.01; under setting [26], 1.01; under setting [27], 0.995; under setting [28], 1.01; under setting [29], 0.973. The normalized growth by setting is: under setting [30], 1.01; under setting [31], 0.986; under setting [32], 1.06.
